In PubChem BioAssay AID1345082 (National Center for Advancing Translational Sciences (NCATS), 2018) one finds Potency data, which are given here for 70 compounds.

Out of some 94,000 compounds screened, about 4,000 (4.3%) were called active. Inconclusive results (about 29%) are left out. Calls come from the whole dose curve; as a rule, active = well fitted inhibition curve with a large enough effect; inconclusive = small, poorly fitted or top-dose-only effect; inactive = no such curve, though single readings can be large or run the other way. The list comes from a sample in which actives are over-represented; it also holds similar structures and randomly drawn compounds. Entries that show only a call come without a potency.
Potency is the fitted concentration of half-maximal effect.

This test in a line: Cytotoxic Profiling in NIH 3T3 Cell Line of Diverse Libraries Using Quantitative High-Throughput Screening. Note: nearly all actives have a fitted effect of over 55% in size. The following applies: NIH 3T3 viability, CellTiter-Glo ATP luminescence, 48-72 h; series mostly up to 96.7 µM. From the text: Cell-based phenotypic screening is a commonly used approach to discover biological pathways, novel drug targets, chemical probes and high-quality hit-to-lead molecules. Many hits identified from high-throughput screening campaign are ruled out through a series of follow-up potency, selectivity/specificity, and cytotoxicity assays. Prioritization of molecules with little or no cytotoxicity for a more in-depth downstream evaluation influence the future direction of projects, so cytotoxicity profiling of the screening libraries at early stage is essential for increasing the likelihood of candidate success. In this study, we analyzed results from a cell-based cytotoxicity screening campaign, comprising nearly 10,000 compounds in NCATS annotated libraries, and over 100,000 compounds in a diversity library, evaluated in four normal cell lines (HEK 293, NIH 3T3, CRL-7250 and HaCat) and a cancer cell line (KB 3-1, a HeLa subline) with overall screening outcomes, hit rates, pan-activity and selectivity. For the annotated library, we also examined the primary targets and mechanistic pathways regularly associated with cell death. To our knowledge, this is the first study to use high-throughput screening to profile large libraries for cytotoxicity assessment in both normal and cancer cell lines. In summary, the results generated here constitutes a valuable resource for the scientific community and provides insight on identifying cytotoxic compounds with particular mechanisms of action, and prioritizing compounds with suitable cytotoxicity profile for further evaluation.
NIH 3T3 cells were seeded into white 1536-well plates using a Multidrop Combi peristaltic dispenser (ThermoFisher, Waltham, MA) at a density of 400 cells/well in 5 uL of medium respectively. A pintool (Kalypsys) was used to transfer 23 nL of compound solution to the 1536-well assay plates. After 48 or 72 hr incubation at 37 degree Celsius, 5% CO2 and 95% humidity, 2.5 uL of CellTiter-Glo (Promega) was dispensed into each well using a dispenser (Aspect Automation, St. Paul, MN) with solenoid valves (Lee Valves, Westbrook CT). Plates were left at room temperature for 10 min before imaging the ATP-coupled luminescence using a ViewLux microplate imager (PerkinElmer, Waltham, MA).
Background: Cellular ATP, detected with luciferase, serves as a proxy for viable cell number.
As to `CC1=NOC2(CCN(Cc3cncs3)C2)C1` (stereo not given), the Potency entry is “inactive”.

As for `Cc1nc(-c2ccc(N(C)C)cc2)cc([C@H]2CN3CC[C@H]2C[C@@H]3CNC(=O)C2CCC2)n1`, the Potency is 89.1 µM (active).

On to `CCCS(=O)(=O)NC[C@H]1C[C@@H]2CCN1C[C@@H]2c1cc(C2CCCC2)nn1C`, for which the Potency entry was “inactive”.

In the case of `COc1ccccc1-c1cc([C@H]2CN3CC[C@H]2C[C@@H]3CNC(=O)c2ccco2)nc(C)n1`, the Potency result was “inactive”.

As for `CN(C)C(=O)[C@H]1CN2CCC1C[C@@H]2Cn1cc(-c2ccc(-c3ccccc3)cc2)nn1` (stereo not given in full), the Potency result was “inactive”.

In the case of `O=[N+]([O-])c1ccc(N2CC3CCC(C2)N3CC(F)(F)F)nc1`, the Potency result was “inactive”.

Consider `CN(CCc1ccccn1)C[C@H]1CN2CC[C@H]1C[C@@H]2CNC(=O)c1ccccc1`, for which the Potency result was “inactive”.

As for `Cn1nc(-c2cccs2)cc1[C@H]1CN2CC[C@H]1C[C@@H]2CNC(=O)CCCC(=O)O`, the Potency result was “inactive”.

Consider `O=C(O)COCC(=O)N1C[C@@H]2C[C@H](C1)c1c(-c3ccc4ccccc4c3)ccc(=O)n1C2`, for which the Potency result is “inactive”.

As for `CC(C)N1C[C@@H]2OCC(=O)N(Cc3cccnc3)[C@@H]2C1`, the Potency entry is “inactive”.

Take `CC1=NOC2(CCN(Cc3c[nH]c4ccccc34)CC2)C1`: the Potency result was “inactive”.

For the compound `O=C1NC2(Cc3ccccc31)CN(CC1CC1)C2`, the Potency result was “inactive”.

In the case of `O=S1(=O)NCC2(CCN(Cc3ccc(Cl)s3)C2)Oc2ncccc21` (stereo not given), the Potency result was “inactive”.

Take `O=C(N1[C@H]2CC[C@@H]1c1cnc(-c3ccccc3)nc1C2)C1(c2ccccc2)CC1`: the Potency entry was “inactive”.

In the case of `CCNC(=O)N1CC2CN(C(C)C)CC(C1)O2`, the Potency entry was “inactive”.

Turning to `CCC(CC)c1cc([C@H]2CN3CC[C@H]2C[C@@H]3CNS(=O)(=O)Cc2ccccc2)nc(-c2ccncc2)n1`, the Potency was 22.4 µM (active).

Turning to `C=CCN(C)C[C@H]1CN2CC[C@H]1C[C@@H]2CNC(=O)Nc1cccc(SC)c1`, the Potency was 100 µM (active).

With `CCCNC(=O)OC[C@H]1C[C@@H]2CCN1C[C@@H]2c1cc(-c2ccc(OC)c(OC)c2)nn1C`, the Potency result is “inactive”.

Consider `COc1cc2c(cc1OC1CCCC1)NC(=O)C21CCN(C(=O)c2ccnn2C)CC1`, for which the Potency result was “inactive”.

Consider `CCCSc1ncc(CN2CC[C@H]3CNC[C@H]32)cn1`, for which the Potency result was “inactive”.

`FC(F)(F)CN1C2CCC1CN(c1cccc(Cl)n1)C2`: the Potency result is “inactive”.

`O=S(=O)(NC[C@H]1C[C@@H]2CCN1C[C@@H]2CN1CCCCC1)c1ccc(Cl)cc1`: the Potency entry is “inactive”.

As to `Cc1ccc(C(=O)N2CCC3(CC2)c2nccn2-c2ccccc2CN3C)cc1C`, the Potency entry is “inactive”.

As to `O=C1NC2(Cc3ccccc31)CN(Cc1ccncc1)C2`, the Potency result was “inactive”.

In the case of `COCCC(=O)N1CCC2(CC1)c1nccn1-c1ccccc1CN2CC(C)C`, the Potency result was “inactive”.

Turning to `CCOC(=O)[C@H]1CN(C(=O)c2cc3ccccc3s2)[C@]2(C)C(=O)Nc3ccccc3[C@H]12`, the Potency entry is “inactive”.

In the case of `Cc1nc(-c2ccccc2)cc([C@H]2CN3CC[C@H]2C[C@@H]3CNC2CCN(C)CC2)n1`, the Potency is 56.2 µM (active).

Take `Cn1cc(CN2CCN(C(=O)COc3ccc(F)cc3)CC2)ccc1=O`: the Potency entry is “inactive”.

As for `Cc1noc(C)c1CC(=O)N1[C@H]2CC[C@@H]1c1cnc(-c3ccccc3)nc1C2`, the Potency entry was “inactive”.

`O=C(Cc1ccc(F)cc1)N1CCN(C2CCN(Cc3cccnc3)C2=O)CC1` (stereo not given): the Potency result is “inactive”.

Take `COc1ccc(-c2cc([C@H]3CN4CC[C@H]3C[C@@H]4CNC(=O)c3ccccc3)n(C)n2)cc1OC`: the Potency entry was “inactive”.

Turning to `CCC(CC)c1cc([C@H]2CN3CC[C@H]2C[C@@H]3CNC(=O)NCc2ccccc2)nc(-c2ccncc2)n1`, the Potency is 20 µM (active).

In the case of `Cc1nc(-c2ccc(C(F)(F)F)cc2)cc([C@H]2CN3CC[C@H]2C[C@@H]3CNC(=O)c2ccco2)n1`, the Potency is 25.1 µM (active).

With `O=C(NC[C@H]1C[C@@H]2CCN1C[C@@H]2CN1CCN(c2ncccn2)CC1)c1ccc(C(F)(F)F)cc1`, the Potency result is “inactive”.

`Cc1nc(-c2ccc(C(F)(F)F)cc2)cc([C@H]2CN3CC[C@H]2C[C@@H]3CNC(=O)C2CCC2)n1`: the Potency was 20 µM (active).

For `CCOC(=O)[C@H]1CN(C(=O)N2CCOCC2)[C@]2(C)C(=O)N(CC(=O)N(C)C)c3ccccc3[C@H]12`, the Potency entry was “inactive”.

For the compound `COc1cc2c(cc1-c1ccncc1)NC(=O)C21CCN(C(C)=O)CC1`, the Potency was 28.2 µM (active).

As for `COc1ccccc1-c1cc([C@H]2CN3CC[C@H]2C[C@@H]3CNC(=O)c2ccco2)n(C)n1`, the Potency entry was “inactive”.

Turning to `COc1cc2c(cc1OCc1ccccc1)NC(=O)C21CCN(C(=O)C(C)C)CC1`, the Potency is 14.1 µM (active).

For `CCC(=O)N1CCC2(CC1)c1nccn1-c1ccccc1CN2CC(C)C`, the Potency entry is “inactive”.

In the case of `FC(F)(F)CN1C2CCC1CN(c1ccc(Cl)nn1)C2`, the Potency result is “inactive”.

Turning to `COc1ccccc1-c1cc([C@H]2CN3CC[C@H]2C[C@@H]3CNC(C)=O)n(C)n1`, the Potency entry is “inactive”.

For `Cc1ccc([C@@H]2CN(C(=O)c3ccco3)[C@@H]3C4CCN(CC4)[C@@H]32)cc1`, the Potency result was “inactive”.

Consider `COc1ccc(-c2cc([C@H]3CN4CC[C@H]3C[C@@H]4CNS(=O)(=O)Cc3ccccc3)n(C)n2)cc1OC`, for which the Potency result was “inactive”.

Consider `CC[C@H]1CN2CC[C@H]1C[C@@H]2CNC(=O)c1ccc(N(C)C)cc1`, for which the Potency result is “inactive”.

Consider `COc1ccc(C(=O)NC[C@H]2C[C@@H]3CCN2C[C@@H]3c2cc(-c3ccccc3)nn2C)cc1`, for which the Potency was 89.1 µM (active).

Consider `Cc1nc(-c2ccccc2)cc([C@H]2CN3CC[C@H]2C[C@@H]3CNC2CCOCC2)n1`, for which the Potency was 31.6 µM (active).

Consider `C#C[C@H]1CN2CC[C@H]1C[C@@H]2CNC(=O)C1CC1`, for which the Potency entry is “inactive”.

Regarding `O=[S+]1([O-])NCC2(CCN(Cc3cccnc3)C2)Oc2ncccc21` (stereo not given), the Potency entry was “inactive”.

In the case of `CCCCc1cn(C[C@H]2C[C@@H]3CCN2C[C@@H]3C(=O)NCCNC(C)=O)nn1`, the Potency entry is “inactive”.

As to `CN(Cc1ccccc1)C[C@H]1CN2CC[C@H]1C[C@@H]2CNC(=O)Nc1cccc(C#N)c1`, the Potency is 100 µM (active).

Turning to `CCCCc1cn(C[C@H]2CC3CCN2C[C@@H]3C(=O)NCc2ccccc2)nn1` (stereo not given in full), the Potency result is “inactive”.

On to `COc1cc2c(cc1OCc1ccccc1)NC(=O)C21CCN(CCC(C)C)CC1`, for which the Potency is 89.1 µM (active).

For `Cn1cccc1CN1CCC2(COc3ccncc3[S+](=O)([O-])N2)C1` (stereo not given), the Potency entry was “inactive”.

Turning to `COc1ccc(CC(=O)N2Cc3ccccc3CC3(CCCN3C)C2)cc1` (stereo not given), the Potency result is “inactive”.

On to `CC(C)N1CC2CCC(C1)N2C(=O)N1CCCC1`, for which the Potency entry is “inactive”.

With `CC(C)NC(=O)NC[C@H]1C[C@@H]2CCN1C[C@@H]2CN1CCCC1`, the Potency result was “inactive”.

Turning to `Cc1ccccc1-c1ccc2n(c1=O)C[C@H]1C[C@@H]2CN(C(=O)CSCC(=O)O)C1`, the Potency entry was “inactive”.

With `Cn1nc(-c2cccs2)cc1[C@H]1CN2CC[C@H]1C[C@@H]2CNC(=O)Nc1ccccc1`, the Potency was 100 µM (active).

With `CN(C)[C@@H]1CN(C(=O)Cc2ccc(F)cc2)C[C@H]1CO`, the Potency entry was “inactive”.

Turning to `Cc1ccc(S(=O)(=O)NC[C@H]2C[C@@H]3CCN2C[C@@H]3CN2CCN(c3ncccn3)CC2)cc1`, the Potency result was “inactive”.

Turning to `COc1ccc([C@@H]2CN(C(=O)c3c(C)noc3C)[C@@H]3C4CCN(CC4)[C@@H]32)cc1`, the Potency result is “inactive”.

Turning to `CC(=O)NCCNC(=O)[C@H]1CN2CCC1C[C@@H]2Cn1cc(-c2ccc(C(C)(C)C)cc2)nn1` (stereo not given in full), the Potency entry is “inactive”.

Consider `O=C(COc1ccccc1)N1C[C@@H]2C[C@H](C1)c1c(-c3ccccc3F)ccc(=O)n1C2`, for which the Potency result is “inactive”.

For the compound `Cc1ccc([C@@H]2CN(Cc3ncc[nH]3)[C@@H]3C4CCN(CC4)[C@@H]32)cc1`, the Potency entry is “inactive”.

On to `CC[C@H]1CN2CC[C@H]1C[C@@H]2CNCc1cccc(C#N)c1`, for which the Potency entry is “inactive”.

As to `COc1ccc(-c2cc([C@H]3CN4CC[C@H]3C[C@@H]4CNC(=O)C3CC3)n(C)n2)cc1OC`, the Potency entry is “inactive”.

As to `O=C([C@H]1CN2CCC1C[C@@H]2Cn1cc(-c2ccccc2)nn1)N1CCOCC1` (stereo not given in full), the Potency result is “inactive”.

In the case of `CNC1CCOCC1`, the Potency entry is “inactive”.

Turning to `COc1ccc(-c2cn(C[C@H]3C[C@@H]4CCN3C[C@@H]4C(=O)NCc3ccccc3)nn2)cc1`, the Potency result was “inactive”.
